# Experiments:
# Type in all cases: functional
# Plasmodium falciparum [1] = experiment: GSK_TCMDC: Inhibition of Plasmodium falciparum 3D7 in whole red blood cells, using parasite LDH activity as an index of growth. Test compounds present at 2uM
# Plasmodium falciparum [2] = experiment: GSK_TCMDC: Inhibition of Plasmodium falciparum Dd2 in whole red blood cells, using parasite LDH activity as an index of growth. Test compounds present at 2uM
# HepG2 = experiment: GSK_TCMDC: Percent inhibition of human HepG2 cell line. Test compounds present at 10uM.
Structure (SMILES),Inhibition (Plasmodium falciparum [1]),Inhibition (Plasmodium falciparum [2]),Inhibition (HepG2)
Cc1c(C(=O)NCc2ccncc2)sc2nc(-c3cccc([N+](=O)[O-])c3)cn12,97%,29%,18%
Nc1nccc2ccc(-c3ccc4ncccc4c3)cc12.O=C(O)C(F)(F)F,100%,100%,97%
COc1cccc2sc(N3CCN(C(=O)c4ccc([N+](=O)[O-])o4)CC3)nc12,95%,67%,0%
O=C(Nc1ccc(Br)c(C(F)(F)F)c1)c1cccc([N+](=O)[O-])c1,94%,3%,24%
Br.CCN(CC)CCn1c(=N)n(CC(=O)c2ccc(-c3ccccc3)cc2)c2ccccc21,83%,38%,32%
Fc1cccc(COc2ccc(Nc3ncnc4sc(C#C[C@H]5CC[C@H](CNCC(F)(F)F)N5)cc34)cc2Cl)c1,100%,51%,10%
Cc1cc([N+](=O)[O-])ccc1N1CCN(CCCCNC(=O)c2ccc(NC(=O)c3ccc(Cl)cc3)cc2)CC1,92%,0%,33%
N#C/N=C(\NCCCCCCCCN/C(=N\C#N)NCCSCc1csc(N=C(N)N)n1)NCCCSc1csc(N=C(N)N)n1,91%,24%,0%
CN1CCN(c2cccc(Nc3nccc(NCC(O)c4ccccc4)n3)c2)CC1 (stereo not given),100%,4%,30%
COc1cccc(NC(=O)c2cc([N+](=O)[O-])ccc2NC(=O)CN2CCc3ccccc3C2)c1,100%,37%,5%

# Source: ChEMBL document CHEMBL1157539, “Thousands of chemical starting points for antimalarial lead identification” (Nature, 2010)
